This note sets out measurements from ChEMBL document CHEMBL3988442, “University of Dundee, Small-Polar-MMV Screening Library” (2021).

Out of some 48,000 compounds screened, about 13,000 (27%) showed an effect of 50% or more. Some of the results follow.

In this assay the test system is Wolbachia pipientis. Nature of the assay: Anti-Wolbachia Cell-Based Screen. Format: functional. More on the design: scale not given: in the data most compounds retested in dose-response had high values. The following applies: 5 µM.
Turning to `CCc1csc(CNc2nc3c(s2)c(C)nn3C)n1`, the “Percent Effect” value was -26.31%.
On to `O=C(c1ccc(N2CCCC2)nn1)N1CCc2ccccc21`, for which the “Percent Effect” value is 13.46%.
As to `Nc1ccc(-c2cc(O)cc(CCC3CCCCN3)c2)cn1` (stereo unspecified), the “Percent Effect” value was -4.594%.
The same measure for `CCOCCN1CCN(CC(=O)N2CCCC2)CC1CC` (stereo unspecified): 98.08%; for `CN(C)S(=O)(=O)N1CCN(Cc2ccnc(N3CCCC3)n2)CC1`: 116.4%; for `CN(CCc1ccccc1)Cc1cc(C(=O)N2CCCC2(C)C)no1`: -2.856%.
In the case of `CC1(C)CNC(=O)c2nc(C3CCCN(S(C)(=O)=O)C3)[nH]c2C1` (stereo unspecified), the “Percent Effect” value is recorded as -1.918%.
Consider `Cc1ccoc1C(=O)N1CCC(n2cc(-c3ccsc3)nn2)CC1`, for which the “Percent Effect” value was -24.55%.
Consider `CC1CCN(C(=O)c2ccnc(-n3cncn3)c2)c2ccccc21` (stereo unspecified), for which the “Percent Effect” value is reported as 8.063%.
For `Cc1nccn1-c1ccc(NC(=O)C2CCCN2Cc2ccoc2)cc1` (stereo unspecified), the “Percent Effect” value is listed as 9.601%.
For `CN1CC2(CCCN(Cc3ccccc3OCC(=O)O)C2)OC1=O` (stereo unspecified), the “Percent Effect” value is reported as 0.6132%.
Regarding `Cc1nccn1CC1CCCN(Cc2ccc(-c3cccnc3)cc2)C1` (stereo unspecified), the “Percent Effect” value is listed as 30.54%.
On to `CCS(=O)(=O)Cc1ccn(-c2cccc(F)c2)n1`, for which the “Percent Effect” value is given as -0.3225%.
`COCCN1CCC(CNC(=O)C2(c3cccc(C)c3)CC2)CC1`: the “Percent Effect” value is 2.355%.
The same measure for `Cc1cnn(CCNCC(O)COc2cccc(C(F)(F)F)c2)c1` (stereo unspecified): -5.996%; for `O=C(CO)N1CCC(c2ccnc(Nc3cc(C(F)(F)F)ccn3)n2)C1` (stereo unspecified): 149.1%.
As for `COc1ccccc1C1CNC(=O)c2nc(-c3c(C)n[nH]c3C)[nH]c2C1` (stereo unspecified), the figure is -21.26%; as for `Cc1ncsc1C(=O)N(Cc1cccnc1)C1CC1`, 11.29%.
With `CN(C)C(=O)C1CCN(Cn2nc(-c3ccc(F)cc3)oc2=O)CC1`, the “Percent Effect” value is on record as 103.8%.
For `Cc1cc2c(=O)n3c(nc2s1)CCN(Cc1cnc(C(C)C)nc1)CC3`, the “Percent Effect” value worked out at -3.495%.
On to `COc1ccc(C(C(=O)O)N2CCCN(C3CCCC3)CC2)cc1OC` (stereo unspecified), for which the “Percent Effect” value is given as 14.25%.
On to `COCCNC(=O)[C@H]1C[C@@H]2CCN(c3ncccn3)C[C@H]2O1.O=C(O)C(F)(F)F`, for which the “Percent Effect” value worked out at 108.2%.
For the compound `N#Cc1ccccc1N1CCCN(C(=O)NCc2cc[nH]n2)CC1`, the “Percent Effect” value is recorded as 136.7%.
Regarding `CS(=O)(=O)N1CCC(c2nnc(CN3CCCC3)n2C2CC2)CC1`, the “Percent Effect” value is listed as -12.66%.
On to `O=C(Nc1cccc(C(F)(F)F)c1)N1CCN(CCn2ccnc2)CC1`, for which the “Percent Effect” value is 2.864%.
As for `CC(C)CCN(C(=O)c1cccc(NC(N)=O)c1)C1CC1`, the “Percent Effect” value was -12.61%.
`Cc1nc2c(c(=O)[nH]1)CCN(C(=O)c1cccc3nccnc13)C2`: the “Percent Effect” value was determined as 104.9%.
For the compound `COCCn1cc(C(=O)N2CCCC2c2ccncc2)c2ccccc21` (stereo unspecified), the “Percent Effect” value is given as 12.21%.
Consider `CN(C)CCOCC1CN(CC2CCOCC2)Cc2nnn(C)c21.O=C(O)C(F)(F)F.O=C(O)C(F)(F)F` (stereo unspecified), for which the “Percent Effect” value is on record as 0.5849%.
The same measure for `COc1ccc(C2CCCCCN2Cc2cn(C)nc2C)cc1` (stereo unspecified): 97.09%.
On to `COc1cccc(COCC(=O)N2CCN(CC(C)(C)O)CC2)c1`, for which the “Percent Effect” value is reported as -0.1486%.
On to `Cc1nccn1-c1ccc(=O)n(CCNC(=O)c2ccccn2)n1`, for which the “Percent Effect” value is 116.7%.
As for `CCOc1ccc(C(=O)N2CCN(c3nccn3C)CC2)cc1.Cl`, the “Percent Effect” value was determined as 123.5%.
As for `Cn1cc(C2(C)CN(Cc3ccc(Cl)c(F)c3)CCO2)cn1` (stereo unspecified), the figure is -1.471%; as for `Cc1nc(C)c(C)c(NCCSc2ccccn2)n1`, -2.821%.
`Cc1cc(N2CCC(NS(C)(=O)=O)CC2)nc(C(C)C)n1`: the “Percent Effect” value was 66.62%.
Take `O=C(O)C(F)(F)F.O=C(c1ccc2[nH]ccc2c1)N1CC[C@@H]2CN(CC3CC3)CCO[C@@H]2C1`: the “Percent Effect” value was -56.17%.
As for `Cn1ccnc1C(=O)NC[C@@H]1OC[C@H]2CN(S(C)(=O)=O)CC[C@H]21`, the figure is -19.48%; as for `CS(=O)(=O)NCc1ccc2c(c1)CCC2`, -9.378%.
In the case of `O=C(NCc1cc[nH]n1)N1CCN(c2ccccc2Cl)CC1`, the “Percent Effect” value was 14.41%.
For `CCOc1ccc2ccccc2c1CNCC1CCNCC1.Cl.Cl`, the “Percent Effect” value was 8.229%.
Regarding `CCCC(C)NCc1cnc(-c2cccc(C)c2)nc1` (stereo unspecified), the “Percent Effect” value is 4.812%.
With `Cn1ccc(C(=O)NCc2ccccc2Cn2ccnc2)cc1=O`, the “Percent Effect” value is recorded as -5.249%.
Take `O=C(O)c1nnn(Cc2ccc(F)cc2)c1-c1cccnc1`: the “Percent Effect” value is given as 3.102%.
As for `CCCc1nccn1-c1cccc(CN2CCCC2)c1`, the “Percent Effect” value is on record as -15.07%.
On to `CCS(=O)(=O)N1CCC[C@]2(C(=O)N(C)C)CN(c3ccccn3)C[C@@H]2C1.O=C(O)C(F)(F)F`, for which the “Percent Effect” value is -14.88%.
As to `CCOCC1CN(S(=O)(=O)N(C)C)Cc2cnn(CC3CC3)c21.O=C(O)C(F)(F)F` (stereo unspecified), the “Percent Effect” value is -12.89%.
As for `CCCNc1ncc(CN2CCC3(CC2)CNC(=O)C3)cn1`, the “Percent Effect” value is -5.134%.
As for `CN1CC(=O)N(C2CCCNC2)Cc2c(NC3CCC3)ncnc21` (stereo unspecified), the “Percent Effect” value turned out to be 103.9%.
The same measure for `CC(C)c1ccc(OCCC(=O)N2CCC(CC(N)=O)CC2)cc1`: -11.97%; for `CN(Cc1ccc(F)cc1)S(=O)(=O)N1CCOCC1`: -4.525%; for `O=C(CCN1CCCO1)N1CC[C@@H](CNC(=O)N2CCCC2)[C@H](O)C1`: 5.965%.
On to `Cc1nc(NC(=O)NCCCN2CCC(C(N)=O)CC2)sc1C`, for which the “Percent Effect” value worked out at 92.76%.
`Cc1ccc(OCC(=O)NC2CCN(S(C)(=O)=O)CC2)cc1`: the “Percent Effect” value was found to be 137.9%.
Consider `NC(=O)[C@H]1CCCN(c2nccc(-c3ccncc3)n2)C1`, for which the “Percent Effect” value is reported as 103.3%.
Take `Cc1ncsc1CCC(=O)N1CCCC1c1cccnc1` (stereo unspecified): the “Percent Effect” value stood at -20.99%.
The same measure for `O=C(Nc1nc[nH]n1)c1cc(-c2ccc(F)cc2)n[nH]1`: 175.6%.
Take `CCS(=O)(=O)N1C[C@@H](OCc2cccnc2)[C@H]2OCCC[C@H]21.O=C(O)C(F)(F)F`: the “Percent Effect” value was -26.44%.
Regarding `Cc1ccc(CNc2ccccc2-n2ccc(C)n2)nc1`, the “Percent Effect” value is -1.934%.
The same measure for `O=C(Cc1ccc2c(c1)OCCO2)NC1CCCC1`: -1.576%.
`CCc1noc(C(C)N2CCN(Cc3ncc(C(C)(C)C)o3)CC2)n1` (stereo unspecified): the “Percent Effect” value was -21.42%.
`CN(C)CC(C)(C)CN1CCC(c2ccnc(-c3cccc(O)c3)c2)C1` (stereo unspecified): the “Percent Effect” value is -7.648%.
`Cc1cccc(SC2CCN(Cc3nc(CC4CC4)no3)CC2)c1`: the “Percent Effect” value was -16.83%.
As for `Cc1ccn(C)c(=O)c1NC(=O)N(C)Cc1cccc(OC(C)C)c1`, the “Percent Effect” value stood at 2.513%.
As for `Cc1ccc(CCNC(=O)c2cccnc2)o1`, the “Percent Effect” value was -1.027%.
Consider `Cc1ccccc1-n1cc(-c2ccnc(N[C@H](CO)C(C)C)n2)cn1`, for which the “Percent Effect” value is reported as -13.53%.
Take `Fc1ccc(CN2CCO[C@H]3[C@H](OCc4ccncc4)CC[C@@H]32)cc1.O=C(O)C(F)(F)F.O=C(O)C(F)(F)F`: the “Percent Effect” value is 140.9%.
As for `CC(C)n1cc(-c2c(C#N)c(N)nc3c2COCC3)cn1`, the figure is 109.6%; as for `Cc1ccc(C2(CN3CCCC3)CCNCC2)nc1`, 5.469%.
Consider `Cc1ccc(NC(=O)N2CCCC(O)(CO)CC2)cc1Cl` (stereo unspecified), for which the “Percent Effect” value is reported as -14.19%.
As to `O=C1NC(C(=O)NCc2cccnc2Oc2ccccc2F)CO1` (stereo unspecified), the “Percent Effect” value came out at 117.3%.
As to `CN(C)CCOc1cccc(CN2CCCC3(C2)CN(C)C(=O)O3)c1` (stereo unspecified), the “Percent Effect” value was determined as 103.2%.
As for `CCCc1nc(C(C)(C)NC(=O)C2CC(=O)N(CC3CC3)C2)no1` (stereo unspecified), the figure is -6.715%; as for `O=C(NC[C@H]1OC[C@@H](NC2CCOCC2)[C@@H]1O)c1cccs1`, -3.226%.
As for `Nc1nc2c(c(N3CCCC(OCc4ccccn4)C3)n1)CCNCC2` (stereo unspecified), the “Percent Effect” value was found to be 94.61%.
In the case of `COc1ccc(N(Cc2ccco2)C(=O)COC(C)C)cc1F`, the “Percent Effect” value was -7.109%.
`Cn1nc(C(C)(C)C)cc1NC(=O)Cn1ccccc1=O`: the “Percent Effect” value is 13.92%.
Take `O=C(O)C(F)(F)F.O=C(O)C(F)(F)F.c1ccc(CN2CCC3(CC2)CCN(c2ccccn2)C3)nc1`: the “Percent Effect” value is recorded as 79.01%.
Turning to `Cc1cccc(N2CCOCC3(C2)CN(c2cccnc2)C(=O)CO3)n1` (stereo unspecified), the “Percent Effect” value worked out at 106.1%.
Turning to `COc1ccccc1N1CCN(C(=O)Cn2nc(C)c(C)c2C)C(C)C1` (stereo unspecified), the “Percent Effect” value is 5.362%.
Regarding `CCOC(C)c1noc(CN2CCN(Cc3cccnc3)CC2)n1` (stereo unspecified), the “Percent Effect” value is -3.385%.
Turning to `CN(Cc1ccncc1)C1COC2(CCN(Cc3cccs3)CC2)C1.O=C(O)C(F)(F)F.O=C(O)C(F)(F)F.O=C(O)C(F)(F)F` (stereo unspecified), the “Percent Effect” value amounted to 100.2%.
For `CCC(C)(CC(=O)OC)NC(=O)c1cccc(F)c1F` (stereo unspecified), the “Percent Effect” value came out at 0.5787%.
Consider `CN1CCN(Cc2cnn(-c3ccc(F)cc3)c2)[C@H]2CS(=O)(=O)C[C@H]21`, for which the “Percent Effect” value is on record as -6.219%.
`c1ccc(Cn2cncn2)c(CNCC2CNc3ccnn3C2)c1` (stereo unspecified): the “Percent Effect” value is listed as 4.151%.
As for `Cc1nn(-c2ccccc2)cc1C(=O)N1CCCC(n2cccn2)C1` (stereo unspecified), the “Percent Effect” value is given as 7.584%.
Regarding `CCOCC(O)CN1CCN(C(=O)c2cccc(OC)c2)CC1` (stereo unspecified), the “Percent Effect” value was determined as 88.95%.
The same measure for `CCN1C(=O)CC[C@]12CC[C@@H](NC(=O)NCc1cccnc1)CC2.O=C(O)C(F)(F)F`: 126.1%; for `CCn1c(CC2CCN(C(=O)c3ccnn3C)CC2)n[nH]c1=O`: 13.3%.
The same measure for `CN(C)C(=O)N[C@@H]1CN(C2CCOCC2)[C@@H]2CCCO[C@@H]21.O=C(O)C(F)(F)F`: -11.3%.
The same measure for `CCNC(=O)N1CC[C@H]2CC(=O)N(CCN3CCNC3=O)CC[C@H]2C1`: 12.62%.
